Source: PubChem BioAssay AID602477 (National Center for Advancing Translational Sciences (NCATS), 2012)
Results filed as inconclusive are left out. Activity calls are given as the source filed them. Calls come from the whole dose curve; as a rule, active = well fitted activation curve with a large enough effect; inconclusive = small, poorly fitted or top-dose-only effect; inactive = no such curve, though single readings can be large or run the other way.

assay: FLuc inhibitory activity for the follow-up compounds in a cell-based assay to assess the activity of miR-21; conditions: HeLa miR-21-FLuc reporter, luciferase luminescence, 48 h; series mostly up to 38.3 µM; activity change, positive = activation: at the top concentration
From the text: NCGC Assay Overview: Firefly (Photinus pyralis) luciferase is one of the most commonly used transcriptional reporters. It is considered one of the more dynamically responsive reporters - that is, responsive to changes in reporter transcription - as it requires no post-translational modifications and is enzymatically active directly after protein synthesis (Wood, 1998). With no endogenous expression in mammalian cells and without the requirement of external excitation, it offers very little background signal, thus generally providing excellent signal to background for most assays. Previous profiling work to determine the prevalence of compounds that affect FLuc enzymatic activity (PubChem AID 411) identified that ~3% of the MLSMR library (then at ~72K) inhibited FLuc (Auld et al., 2008). […] Of the compounds identified in this profile that inhibited FLuc, 151 compounds were selected for further analysis, in an effort to better understand their mode of inhibiting FLuc. The assay described here was to determine the activity of the compounds in a cell-based firefly luciferase reporter gene assay originally designed to identify antagonists of miR-21. Compounds that inhibit miR-21 or compounds that stabilize FLuc intracellularly are identified as active compounds in the assay.
NCGC Assay Protocol Summary: Reagents: In-house detection reagent: 300mM Tris-HCl, 300mM Trizma base, 300mM MgCl, 1% Triton-X100, 5mM DTT, 500uM Coenzyme A trilithium salt (Sigma #C3019),450uM ATP (Sigma #A7699), 1mM D-luciferin sodium salt monohydrate (Biosynth #L8240) HeLa cells stably expressing firefly luciferase (FLuc) under the control of a CMV promoter (upstream) and a miR-21 binding sequence directly downstream of the gene. These cells endogenously express miR-21. Control compounds used were two known firefly luciferase inhibitors (3-(5-(3-chlorophenyl)-1,2,4-oxadiazol-3-yl)benzoic acid and 5-(2-fluorophenyl)-3-phenyl-1,2,4-oxadiazole), and DMSO. Assay Summary: 6uL of HeLa miR-21-FLuc cells in assay buffer (DMEM, Invitrogen #21063-029; 10% FBS, HyClone #SH30071.03) were dispensed at 2000cells/well (3.3 x 10^5 cells/mL) into Greiner solid-white TC-treated 1536-well plates using a Multidrop Combi (Thermo Fisher Scientific). Plates were incubated for one hour at 37 degree Celsius, 95% humidity, 5% CO2. These assay plates were then treated with 23nL of compound or DMSO using a Kalypsys pin tool, which allows for delivery of a 12-point titration of each compound to the assay plate, with a final compound concentration ranging from approximately ~38uM to 0.2nM. Assay plates were then incubated for 48 hours. After incubation, plates were allowed to come to RT for one hour prior to delivery of 3uL of 3X luciferase detection reagent. After a 15 minute incubation to allow for cell lysis, luciferase activity was measured using a ViewLux CCD imager (PerkinElmer), with an average exposure time of 2-12 seconds.

Q: Which Potency does the source give for C/C(=N\NC(=O)c1ccccc1NC(=O)c1ccc(Cl)cc1)c1ccncc1 here?
A: 44.9 nM (active)

Q: Which Potency does the source give for Cc1ccc(C(=O)Nc2cccc(C(=O)O)c2)cc1 here?
A: 126 nM (active)

Q: Which “activity change, positive = activation” value does the source give for O=C(O)c1cccc(NC(=O)c2cccc(S(=O)(=O)Nc3cccc(F)c3)c2)c1 here?
A: 7.01% (inactive)

Q: Which Potency does the source give for Nc1ccc(-c2nc3cc(N)ccc3s2)cc1 here?
A: 2250 nM (active)

Q: For COc1ccc2nc(NC(=O)c3ccc(NS(=O)(=O)c4cccs4)cc3)sc2c1, which Potency is on record?
A: 8950 nM (active)

Q: Which Potency does the source give for Nc1ccccc1C(=O)Nc1cccc(C(=O)O)c1 here?
A: 11300 nM (active)

Q: For Cc1ccc2sc(-c3ccc(NC(=O)c4cc(-n5cnnc5)ccc4Cl)cc3)nc2c1, which Potency is on record?
A: 1790 nM (active)

Q: For CN(C)c1cccc(C(=O)Nc2ccc(-c3nc4ccccc4s3)cc2)c1, which Potency is on record?
A: 503 nM (active)

Q: Which Potency does the source give for CC(C)c1ccc(C(=O)Nc2ccc(-c3nc4ccccc4s3)c(Cl)c2)cc1 here?
A: 7980 nM (active)

Q: For Cc1c(NC(=O)c2cc(-n3cnnc3)ccc2Cl)cccc1-c1nc2ccccc2s1, which Potency is on record?
A: 2830 nM (active)

Q: With Cc1ccc(C(=O)O/N=C(\N)c2ccccn2)c(Cl)c1 as the molecule, how does the Potency read?
A: 31.8 nM (active)

Q: Which Potency does the source give for CCOc1ccc2nc(NC(=O)c3cc([N+](=O)[O-])ccc3N3CCOCC3)sc2c1 here?
A: 5040 nM (active)

Q: Which “activity change, positive = activation” value does the source give for CC(=O)Oc1ccc(C(=O)Nc2ccccc2C(=O)Nc2cccc(C(=O)O)c2)cc1 here?
A: -13% (inactive)

Q: Which Potency does the source give for O=C(Nc1cccc(-c2nc3ccccc3s2)c1)c1cc(-n2cnnc2)ccc1Cl here?
A: 4490 nM (active)

Q: Which Potency does the source give for COc1ccc(-c2cccc(C(=O)Nc3cccc(C(=O)O)c3)c2)cc1 here?
A: 4490 nM (active)

Q: Which Potency does the source give for Cn1c(N/N=C/c2cc3ccccc3nc2Cl)nc2ccccc21 here?
A: 711 nM (active)

Q: For COc1cc(OC)cc(C(=O)Nc2ccc(-c3nc4ccccc4s3)c(C)c2)c1, which Potency is on record?
A: 11300 nM (active)

Q: Which Potency does the source give for Cc1ccc2nc(-c3ccc(N)cc3)sc2c1 here?
A: 35.6 nM (active)

Q: Which Potency does the source give for Nc1ccc(-c2nc3ccc(C(=O)O)cc3s2)cc1 here?
A: 14.2 nM (active)

Q: Which Potency does the source give for Nc1ccc(-c2nc3ccc(N)cc3s2)cc1 here?
A: 283 nM (active)

Q: Which Potency does the source give for COc1ccc2nc(NC(=O)c3cccs3)sc2c1 here?
A: 10000 nM (active)

Q: Which “activity change, positive = activation” value does the source give for O=C(Cc1ccccc1)Nc1ccccc1C(=O)Nc1ccc(C(=O)O)cc1 here?
A: 11.6% (inactive)

Q: Which Potency does the source give for c1ccc2sc(-c3ccc4c(c3)OCO4)nc2c1 here?
A: 225 nM (active)

Q: For COc1ccc(NS(=O)(=O)c2cccc(C(=O)Nc3ccccc3C(=O)O)c2)cc1, which “activity change, positive = activation” value is on record?
A: 5.31% (inactive)

Q: For O=C(O)c1ccc(NC(=O)c2cccc(C(=O)Nc3ccc(C(=O)O)cc3)c2)cc1, which “activity change, positive = activation” value is on record?
A: 8.99% (inactive)

Q: With COc1ccc(C(=O)Nc2ccccc2-c2nc3ccccc3s2)c(OC)c1 as the molecule, how does the Potency read?
A: 22500 nM (active)

Q: Which Potency does the source give for Oc1ccc(-c2nc3ccccc3s2)c(O)c1 here?
A: 11300 nM (active)

Q: For Cc1c(C)c2ccc(OCC(=O)Nc3ccccn3)c(C)c2oc1=O, which Potency is on record?
A: 5.6 nM (active)

Q: Which “activity change, positive = activation” value does the source give for O=C(O)c1cccc(NC(=O)c2cccc(S(=O)(=O)N3CCc4ccccc43)c2)c1 here?
A: 18.1% (inactive)

Q: With CCOc1ccc2nc(NC(=O)c3cccnc3)sc2c1 as the molecule, how does the Potency read?
A: 1130 nM (active)

Q: For O=C(Nc1ccc(Cl)cc1-c1nc2ccccc2s1)c1ccco1, which Potency is on record?
A: 20000 nM (active)

Q: For O=C(Nc1ccccc1C(=O)O)c1cccc(S(=O)(=O)Nc2ccc(Br)cc2)c1, which “activity change, positive = activation” value is on record?
A: 9.47% (inactive)

Q: Which Potency does the source give for COc1ccc2nc(NC(=O)c3ccc4ncsc4c3)sc2c1 here?
A: 2830 nM (active)

Q: Which Potency does the source give for CCOc1ccc2nc(NC(=O)Cc3cccs3)sc2c1 here?
A: 3560 nM (active)

Q: Which Potency does the source give for Cc1cccc(C(=O)Nc2ccccc2C(=O)Nc2ccc(C(=O)O)cc2)c1 here?
A: 15900 nM (active)

Q: Which Potency does the source give for Cc1ccc(C(=O)Nc2cccc(C(=O)O)c2)cc1S(=O)(=O)N1CCCCC1 here?
A: 565 nM (active)

Q: With Cc1ccc(C(=O)Nc2ccc(C(=O)O)cc2)cc1S(=O)(=O)NCc1ccccc1 as the molecule, how does the “activity change, positive = activation” value read?
A: 11.9% (inactive)

Q: For COc1ccc(CC(=O)Nc2cccc(C(=O)Nc3ccccc3C(=O)O)c2)cc1OC, which Potency is on record?
A: 5040 nM (active)
